22 molecules from PubChem BioAssay can be followed below.

In test [1] the target is Tumor necrosis factor receptor superfamily member 10B (Homo sapiens) (UniProt O14763). In words: caspase-8 TRAIL sensitization, hit retest, confirmation, cell-based, NB7+caspase-8, with/without TRAIL, luminescence panel (AID 651596). The note with it: NB7 neuroblastoma + caspase-8, TRAIL sensitization, luminescence viability, with TRAIL, mean of runs, at 10 µM, stronger effect = higher value.

Experiment in test [2]: as above
The note with it: NB7 neuroblastoma + caspase-8, without TRAIL, luminescence viability, without TRAIL, mean of runs, at 10 µM.

Chain of Tumor necrosis factor receptor superfamily member 10B (Homo sapiens) (O14763 whole entry, looked up): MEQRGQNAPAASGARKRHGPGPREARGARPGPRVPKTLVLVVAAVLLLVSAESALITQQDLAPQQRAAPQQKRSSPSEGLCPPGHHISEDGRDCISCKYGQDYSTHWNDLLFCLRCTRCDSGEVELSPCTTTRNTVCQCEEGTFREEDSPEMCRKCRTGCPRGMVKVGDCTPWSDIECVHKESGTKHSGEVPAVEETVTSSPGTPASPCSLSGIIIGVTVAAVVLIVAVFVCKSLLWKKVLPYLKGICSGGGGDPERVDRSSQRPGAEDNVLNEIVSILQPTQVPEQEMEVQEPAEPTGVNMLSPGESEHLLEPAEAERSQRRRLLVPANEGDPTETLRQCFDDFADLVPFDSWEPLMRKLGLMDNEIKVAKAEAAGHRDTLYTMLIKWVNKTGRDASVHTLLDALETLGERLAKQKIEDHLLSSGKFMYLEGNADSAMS

Take `c1ccc2nc3c(nc2c1)[nH]c1ccccc13`: the activity in test [1] was found to be 45.7%; in test [2], 44.5%.

Turning to `CCOC(=O)c1ccc(N=c2sc(C(=O)OC)cc(=O)n2-c2ccc(C(=O)OCC)cc2)cc1`, the activity in test [1] is 67.6%; in test [2] it was 37.6%.

With `O=C(Nc1c(Cl)cc2c(c1Cl)Cc1cc([N+](=O)[O-])ccc1-2)C(Cl)Cl`, the activity in test [1] was 89.3%; in test [2], 94.9%.

As for `FC(F)(F)c1cccc(-c2nc3nc(Cl)c(Cl)nc3[nH]2)c1`, the activity is 57.3% in test [1] and 42.6% in test [2].

For the molecule `COC(=O)c1c(NC(=O)COc2ccc(Cl)cc2)sc2c1CC(C)(C)NC2(C)C`, the activity in test [1] came out at 81.2%; in test [2], 93.9%.

As for `Oc1ccc(-c2nc3ccccc3s2)cc1`, the figures for the activity in test [1] and in test [2] were 47.5% and 47.9%, respectively.

Consider `CCCn1c(C)cc(C(=O)COC(=O)c2ccc[nH]c2=O)c1C`, for which the activity in test [1] was determined as 49%; in test [2], 49.6%.

As for `CC1C(=O)NN=C1C(=O)N/N=C\C(Br)=C\c1ccccc1` (centres undefined), the activity amounted to 80.2% in test [1] and 73.8% in test [2].

As for `CC(C)c1nnc(NC(=O)c2c(O)c3cccc4c3n(c2=O)CCC4)s1`, the results for the activity in test [1] and in test [2] were 43.6% and 36.5%, respectively.

As for `O=C(NC1=NC2CCCCC2N1)c1ccccc1` (centres undefined), the activity turned out to be 62.8% in test [1] and 52.1% in test [2].

Take `COc1ccccc1/C=C/C(=O)Nc1ccc2c(c1)OCCO2`: the figures for the activity in test [1] and in test [2] were 66.6% and 73.5%, respectively.

On to `COc1ccc2oc(-c3ccccc3)cc(=O)c2c1`, for which the activity was found to be 76.1% in test [1] and 78% in test [2].

For `COc1ccc2oc(=Nc3ccccc3)c(-c3nc4ccccc4[nH]3)cc2c1`, the activity amounted to 52.8% in test [1] and 55% in test [2].

Turning to `Cc1cc(N)n2nc(-c3ccccc3)cc2n1`, the activity was 77.2% in test [1] and 68.2% in test [2].

`CC(C)(C)c1csc(NC(=O)Nc2ccccc2)n1`: the activity in test [1] came out at 41.3%; in test [2], 50%.

Regarding `Cc1ccc(NC(=O)c2ccc3c(c2)OCCO3)cc1`, the activity in test [1] came out at 76%; in test [2], 73.2%.

For `Cc1ccc(NC(=S)c2nc3ccccc3[nH]2)cc1`, the results for the activity in test [1] and in test [2] were 74.3% and 69.7%, respectively.

Consider `Oc1ccc(-c2cn3ccccc3n2)cc1`, for which the values for the activity in test [1] and in test [2] were 45.3% and 45.5%, respectively.

Regarding `COc1ccc(-c2nn(-c3ccccc3)cc2/C=N/NC(=O)c2ccc(Br)o2)cc1`, the activity in test [1] was 79.5%; in test [2] it was 32.3%.

For `C/C(=N\Nc1nncc2ccccc12)c1cccc(OC(F)F)c1`, the values for the activity in test [1] and in test [2] were 75.8% and 72.8%, respectively.

Consider `CCc1ccc2nc(N(CCCN(C)C)C(=O)c3ccc(S(=O)(=O)N4CCCc5ccccc54)cc3)sc2c1`, for which the activity in test [1] was 38.9%; in test [2], 63.9%.

Consider `CCc1cc2c(=O)[nH]c(-c3ccccn3)nc2s1`, for which the activity in test [1] came to 35.9%; in test [2], 41%.
